A selection: hits, their analogues and other compounds. The true share with any hit is near 6.6%.
Beta apoptosis: beta cell apoptosis inhibition; INS-1E cytokine-induced death, ATP luminescence, 48 h; percent of positive-control rescue, neutral wells zero; protection from apoptosis, % (concentration not given with the values); 300,000 compounds, 0.8% hits; AID 435005;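 active means Every replicate reaches about 75%, or at least half do and their mean reaches it too, limit read from the data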;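 further: higher means more ATP so stronger rescue from cytokine killing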
MPTP block: permeability transition pore inhibition | isolated mouse mitochondria, Ca2+ swelling absorbance, 30 min | inhibition, % at 10 µM | 360,000 compounds, 1.4% hits | AID 602449;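 active means inhibition of 50% or more, scaled per plate between neutral and stimulator controls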
Mdm2-MdmX inh: human Mdm2/MdmX binding inhibition; O15151+Q00987; SaOS-2 split-luciferase Mdm2/MdmX complementation, luminescence; inhibition, % at 8 µM; 330,000 compounds, 3% hits; AID 485346;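 active means inhibition of at least 50% at 8 µM in the primary screen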
Target sequence (O15151 whole entry, looked up): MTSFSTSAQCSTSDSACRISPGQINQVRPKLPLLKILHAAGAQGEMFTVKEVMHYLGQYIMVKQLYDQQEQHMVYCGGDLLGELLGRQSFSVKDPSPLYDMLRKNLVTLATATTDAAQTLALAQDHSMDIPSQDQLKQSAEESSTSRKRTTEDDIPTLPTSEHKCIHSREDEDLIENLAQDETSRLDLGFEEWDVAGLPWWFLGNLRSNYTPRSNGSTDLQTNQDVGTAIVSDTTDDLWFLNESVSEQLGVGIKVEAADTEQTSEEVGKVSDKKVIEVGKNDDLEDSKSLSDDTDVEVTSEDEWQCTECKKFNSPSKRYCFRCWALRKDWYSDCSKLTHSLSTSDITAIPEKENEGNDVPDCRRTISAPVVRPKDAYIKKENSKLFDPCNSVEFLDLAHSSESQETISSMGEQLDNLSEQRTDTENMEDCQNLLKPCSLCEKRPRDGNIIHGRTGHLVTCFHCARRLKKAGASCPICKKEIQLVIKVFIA
Target sequence (Q00987 whole entry, looked up): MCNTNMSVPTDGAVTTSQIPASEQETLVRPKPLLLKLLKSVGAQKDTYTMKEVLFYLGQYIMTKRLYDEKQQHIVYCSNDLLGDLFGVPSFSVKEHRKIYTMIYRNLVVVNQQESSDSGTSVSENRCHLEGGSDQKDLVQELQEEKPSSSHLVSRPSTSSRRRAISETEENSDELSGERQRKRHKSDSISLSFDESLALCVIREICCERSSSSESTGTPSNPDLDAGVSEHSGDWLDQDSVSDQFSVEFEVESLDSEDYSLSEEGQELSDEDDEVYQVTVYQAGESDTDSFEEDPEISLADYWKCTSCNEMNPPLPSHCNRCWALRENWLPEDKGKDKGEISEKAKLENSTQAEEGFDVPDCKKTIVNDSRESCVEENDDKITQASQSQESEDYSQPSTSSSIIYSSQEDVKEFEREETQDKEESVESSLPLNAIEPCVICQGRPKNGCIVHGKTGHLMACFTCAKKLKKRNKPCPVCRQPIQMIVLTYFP
NR3A LBD binder: modulates the human NR3A ligand-binding domain | NR3A LBD differential scanning fluorimetry, Tm shift; 0% = protein alone, 100% = glycine-bound protein | 340,000 compounds, 2.5% hits | AID 1259313 | Tm shift relative to glycine control, % at 25 µM;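 active means melting temperature shift of at least 10% of the positive control shift, at one fixed dose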
CSC inhib: cancer stem cell inhibition. cancer stem cell-like cells viability, luminescence. inhibition, % at 7.5 µM. 300,000 compounds, 1.1% hits. AID 2717; in the data active means inhibition above about 75%; tested in HMLE shEcad cells
Gli-Sufu antag: antagonists of Gli-Sufu signaling; Sufu-KO-LIGHT fibroblasts, Gli luciferase reporter luminescence; inhibition, % at 5 µM; 340,000 compounds, 0.74% hits;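 active means inhibition above about 55%, limit read from the data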
Rh123 counter: Rhodamine 123 counter-screen of mitochondrial pore hits | shares compounds with MPTP block | isolated mitochondria, membrane potential, Rhodamine 123 fluorescence | inhibition, % at 10 µM | 5,000 compounds, 78% hits | AID 624504; in the data active means inhibition above about 22%
MPTP swell DR: MPTP inhibition, dose response swelling confirmation. 780 compounds, 58% hits. IC50, µM. shares compounds with MPTP block. isolated mitochondria swelling, absorbance. AID 651561; in the data active means IC50 below about 20 µM
MPTP cs DR: active in counter-screen for permeability transition pore inhibitors; shares compounds with MPTP block; isolated mitochondria counterscreen, fluorescence read-out; IC50, µM; 780 compounds, 49% hits; in the data active means IC50 below about 80 µM
Of the large screens only hits and unclear results are named; the others gave an inactive call (follow-up assays come after a bar, where shown); ! = a repeat was not active.

Cc1ccc(NC(=O)CCNS(=O)(=O)c2cc(Br)cnc2N)c(Cl)c1	none (no result: MPTP block, NR3A LBD binder, Gli-Sufu antag)
CCCc1[nH]c2ccc(C#N)cc2c1CCC	MPTP block 69, CSC inhib 82 | Rh123 counter 86
Cc1ccc(-c2csc(NC(=O)CSc3nc(C)cs3)n2)cc1	MPTP block 70 | Rh123 counter 56
O=C(N/N=C/c1cc([N+](=O)[O-])cc(Br)c1O)C12CC3CCC(CC(C3)C1)C2	MPTP block 84 | Rh123 counter 28
c1ccc(-c2csc(Nc3cccnc3)n2)cc1	none
CCC(C)Nc1nc(N)c([N+](=O)[O-])c(NCc2ccccc2)n1 (stereo not drawn)	none
S=C(NCc1ccccc1)NCc1ccc(CNC(=S)NCc2ccccc2)cc1	MPTP block 78.6, NR3A LBD binder 19.9 | Rh123 counter 90.2
O=C(CNC(=O)c1ccc([N+](=O)[O-])cc1)N/N=C/c1c[nH]c2ccccc12	none
COc1cc2c(cc1OC)C1Cc3ccc(OC)c(OC)c3CN1CC2 (stereo not drawn)	none
CCCCNC(=S)Nc1ccc(Cl)cc1	MPTP block 83 | Rh123 counter 81
Cc1cccc(N=C2NC(=O)S/C2=C\c2ccco2)c1	MPTP block 71 | Rh123 counter 54
Oc1c(Cl)c(Cl)c2ncccc2c1Cl	none (no result: Beta apoptosis, Mdm2-MdmX inh, CSC inhib)
CCCCCCSc1ccc(-c2nc3ccc(C)cn3c2NCCCC)cc1OC	none (no result: Beta apoptosis, Mdm2-MdmX inh, NR3A LBD binder, CSC inhib, Gli-Sufu antag)
CCOC(=O)[C@H]1[C@H]2COc3ccc(C)cc3[C@@H]2N2C(=O)c3cc(Br)ccc3NC(=O)[C@@]12C	none
COc1ccc(C(=O)/C=C/Nc2ccc(S(=O)(=O)Nc3cccc(C(C)=O)c3)cc2)cc1	MPTP block 97, NR3A LBD binder 13 | Rh123 counter 84
Cc1occc1C(=O)NNC(=O)CN1C(=O)NC(C)(c2ccccc2)C1=O (stereo not drawn)	none (no result: Beta apoptosis)
CCOC(=O)C1CCN(CCCSc2ccccc2)CC1	none (no result: Mdm2-MdmX inh)
CCCCCC/C=N/Nc1nnc(Cc2ccc(OC)c(OC)c2)c(=O)[nH]1	none
CCN(CC(=O)Nc1c(F)cccc1F)C(=O)C1CCCN(C(=O)c2ccc(Cl)cc2)C1 (stereo not drawn)	none
Cc1scc(C(=O)NNC(=S)NC(C)c2ccccc2)c1C (stereo not drawn)	none
CC(C)c1ccc(COc2ccc(C(=O)N3CCOCC3)cc2)cc1	Beta apoptosis 76, MPTP block 67 | Rh123 counter 49
CCC(C(=O)OCC(=O)Nc1ccc(SC(F)F)cc1)c1ccccc1 (stereo not drawn)	MPTP block 78, NR3A LBD binder 12 (no result: Beta apoptosis, Mdm2-MdmX inh, CSC inhib) | Rh123 counter 88
Cc1csc(SCC(=O)Nc2nncs2)n1	none
CNC(=S)N/N=C/c1cn(CCOc2ccc(OC)cc2)c2ccccc12	none
CCSc1nnc(NC(=O)NC(C)(C(F)(F)F)C(F)(F)F)s1	MPTP block 92.2 | Rh123 counter 93.2
O=C(Nc1cccc(C(F)(F)F)c1)c1cc2c(=O)c3ccccc3oc2nc1C(F)(F)F	MPTP block 74.7 | Rh123 counter 53.4
O=C(O)CCCN1C(=O)/C(=C/c2ccncc2)SC1=S	none
Cc1ccc(C)c(S(=O)(=O)C(C#N)c2nc3ccccc3nc2N2CC(C)OC(C)C2)c1 (stereo not drawn)	MPTP block 78 | Rh123 counter 76
O=C(Nc1cc(S(=O)(=O)N2CCCCC2)ccc1O)c1ccccc1NS(=O)(=O)c1ccc(F)c(F)c1	MPTP block 91.4, NR3A LBD binder 27.5 | Rh123 counter 65.1
CSc1cccc(NC(=S)N2CCCN(Cc3ccccc3F)C2)c1	MPTP block 69.3 | Rh123 counter 81.1
O=C(NC(=S)Nc1ccc(CN2CCCCC2)cc1)c1cccc(OCc2ccccc2)c1	MPTP block 84 (no result: Beta apoptosis, CSC inhib) | Rh123 counter inactive | MPTP swell DR inactive | MPTP cs DR inactive
Cc1cccc(NC(=O)CN2C(=O)S/C(=C\C(=O)Nc3ccc(Cl)cc3)C2=O)c1	none
Cc1ccc(S(=O)(=O)NC(C)(C)CSc2nnc(Nc3ccccc3)s2)cc1	MPTP block 65 | Rh123 counter 66
Cc1ccc(C(=O)N/N=C(/CC(=O)c2cccs2)C(F)(F)F)cc1	MPTP block 55.2 | Rh123 counter 82.0
O=C(COC(=O)Cc1ccc(S(=O)(=O)N2CCOCC2)s1)Nc1ccc([N+](=O)[O-])cc1	none
CCOc1cc(Br)c(CN2C(=O)NC3(CCCCCC3)C2=O)cc1OCC	none
O=C(/C(Br)=C/Nc1cc(Cl)ccc1Cl)C(F)(F)F	MPTP block 95.9 | Rh123 counter 93.5
COc1ccccc1NC(=O)Cc1csc(NC(=S)Nc2ccc(C)cc2)n1	MPTP block 72 | Rh123 counter 75
C=C(C)[C@@H]1CC=C(CN2CCC(N3CCC(C(=O)N4CCCC4)CC3)CC2)CC1	MPTP block 83 | Rh123 counter 47
O=C1CCCC/C1=N\Nc1ccc(OCc2ccccc2)cc1	none
CC1(C)CN(c2ccc(Br)cc2)C(=O)[C@H]1CC(=O)Nc1ccccc1	none (no result: Beta apoptosis, Mdm2-MdmX inh, NR3A LBD binder, CSC inhib, Gli-Sufu antag)
CN(C(=O)COC(=O)/C=C/c1ccccc1)C1CCS(=O)(=O)C1 (stereo not drawn)	none (no result: Beta apoptosis, Mdm2-MdmX inh, NR3A LBD binder, CSC inhib, Gli-Sufu antag)
O=C(NCCN1C(=O)S/C(=C\c2ccc(Cl)c(Cl)c2)C1=O)c1ccc2c(c1)C(=O)N(Cc1ccncc1)C2=O	MPTP block 56 | Rh123 counter 20
COC(=O)C1=C(C)NC(C)=C(C(=O)OC)C1c1ccc(-c2cccc(Cl)c2Cl)o1	MPTP block 82 | Rh123 counter inactive | MPTP swell DR inactive | MPTP cs DR inactive
O=C(/C=C/c1cc([N+](=O)[O-])ccc1OC(F)F)Nc1cccc(OC(F)F)c1	MPTP block 99.1, NR3A LBD binder 13.2 | Rh123 counter 71.8
COc1cccc(NC(=O)Nc2nnc(N3C(C)CCCC3C)s2)c1 (stereo not drawn)	none
Cc1cccc(Nc2nc(N)c([N+](=O)[O-])c(N3CC(C)CC(C)C3)n2)c1 (stereo not drawn)	Beta apoptosis inconclusive, MPTP block 56, CSC inhib 105 | Rh123 counter inactive | MPTP swell DR inactive | MPTP cs DR 63
O=C(Nc1ccc2c(c1)OCO2)c1ccccn1	none (no result: CSC inhib)
CCCCNCCOCCOc1ccc(C)cc1Br	MPTP block 61 | Rh123 counter inactive | MPTP swell DR inactive | MPTP cs DR inactive
N#Cc1ccccc1NC(=O)C1SC(=Nc2ccccc2)C(C(=O)Nc2ccc(Cl)cc2)=C1N (stereo not drawn)	MPTP block 62, NR3A LBD binder 22 | Rh123 counter 65
N#C/C(=C\c1ccc(Sc2nc3ccccc3[nH]2)o1)c1ccccc1	MPTP block 93 (no result: Beta apoptosis) | Rh123 counter 84

Compound activity (PubChem BioAssay)
